Measured values: PubChem BioAssay (NCI)
This is part of a sample that, as a whole, favours compounds with a hit. Of some 83,000 tested, about 20% had one in any assay.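 Cells were grown in 96-well plates and exposed to the test compound at a single concentration for 48 hours; results are reported as percent growth, with values below 10 considered active.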 Activity calls are given as the source filed them.

Assays:
Assay in all cases: NCI-60 one-dose screen, 48 h (100 = growth as untreated, 0 = no growth, -100 = all killed)
Conditions in all cases: 10 µM unless noted
HCT-15 colon = system: HCT-15 colon
HT29 colon = system: HT29 colon
SNB-75 CNS = system: SNB-75 CNS
SNB-19 CNS = system: SNB-19 CNS
PC-3 prostate = system: PC-3 prostate
SK-MEL-5 melanoma = system: SK-MEL-5 melanoma
UACC-62 melanoma = system: UACC-62 melanoma
LOX IMVI melanoma = system: LOX IMVI melanoma
SK-MEL-28 melanoma = system: SK-MEL-28 melanoma

Measured: growth

CSc1nc(-c2cccs2)c2c(N)[nH]nc2n1
inactive: HCT-15 colon 99.6% | HT29 colon 93.2% | SNB-75 CNS 93.7% | SNB-19 CNS 106% | PC-3 prostate 93.6% | SK-MEL-5 melanoma 101% | UACC-62 melanoma 93.7% | LOX IMVI melanoma 93.3% | SK-MEL-28 melanoma 114%

COc1ccc(-c2cc(-c3nnc(SCC(=O)Nc4ccc(/C(C)=N\O)cc4)n3-c3ccccc3)c3cc(OC)ccc3n2)cc1
inactive: HCT-15 colon 70% | HT29 colon 79.8% | SNB-75 CNS 80.3% | SNB-19 CNS 77.9% | PC-3 prostate 61.1% | SK-MEL-5 melanoma 83.8% | UACC-62 melanoma 49% | SK-MEL-28 melanoma 95.4%
active: LOX IMVI melanoma -36.4%

COC(=O)[C@]1(C)CCC[C@]2(C)[C@H]3C[C@H]4C(C(C)C)=C[C@]3(CC[C@H]21)[C@@H]1C(=O)N(CCC#N)C(=O)[C@@H]14
inactive: HCT-15 colon 83.2% | HT29 colon 70.5% | SNB-75 CNS 93% | SNB-19 CNS 102% | PC-3 prostate 31.2% | SK-MEL-5 melanoma 71.6% | UACC-62 melanoma 62.9% | LOX IMVI melanoma 98.1% | SK-MEL-28 melanoma 108%

C[C@]12CC[C@@H]3c4ccc(O)cc4CC[C@H]3[C@@H]1C[C@H](O)C2
inactive: HCT-15 colon 44.4% | HT29 colon 94.1% | SNB-75 CNS 84.2% | SNB-19 CNS 66.2% | PC-3 prostate 80% | SK-MEL-5 melanoma 64.9% | UACC-62 melanoma 43.6% | LOX IMVI melanoma 63.4% | SK-MEL-28 melanoma 84.3%

O=C(Nc1ccc(N=Cc2ccccc2O)cc1)NC1C=c2ccccc2=CC1 (centres undefined)
inactive: HCT-15 colon 100% | HT29 colon 104% | SNB-75 CNS 86.3% | SNB-19 CNS 100% | PC-3 prostate 104% | SK-MEL-5 melanoma 98.7% | UACC-62 melanoma 92.7% | LOX IMVI melanoma 105%

COC1=CC=CC2(OC)C3(O)CCCc4cccc(c43)N3C(=O)COC132 (centres undefined)
inactive: HCT-15 colon 103% | HT29 colon 97.2% | SNB-75 CNS 84.2% | SNB-19 CNS 101% | PC-3 prostate 95.4% | SK-MEL-5 melanoma 104% | UACC-62 melanoma 92% | LOX IMVI melanoma 97.7% | SK-MEL-28 melanoma 111%

COc1ccc(C2N(c3cc(OC)c(OC)c(OC)c3)C(=O)C2(F)F)cc1F (centres undefined)
active: SK-MEL-5 melanoma 8.08%
inactive: HCT-15 colon 19.4% | HT29 colon 11.2% | SNB-75 CNS 64.7% | SNB-19 CNS 52.9% | PC-3 prostate 35.9% | UACC-62 melanoma 55.5% | LOX IMVI melanoma 27.1% | SK-MEL-28 melanoma 77.2%

c1ccc2c3c([nH]c2c1)C(c1ccc(C2NCCc4c2[nH]c2ccccc42)cc1)NCC3 (centres undefined)
inactive: PC-3 prostate 16.8%
active: HCT-15 colon -65.8% | HT29 colon -74.2% | SNB-75 CNS -11.4% | SNB-19 CNS 2.5% | SK-MEL-5 melanoma -92.9% | UACC-62 melanoma -69.9% | LOX IMVI melanoma -94.6% | SK-MEL-28 melanoma -52.8%

Cc1cc(NC(=O)CNc2nc(Oc3ccc(F)cc3)nc(-c3ccc(F)cc3)n2)ccc1Cl
inactive: HCT-15 colon 102% | HT29 colon 94% | SNB-75 CNS 87.8% | SNB-19 CNS 100% | PC-3 prostate 89.1% | SK-MEL-5 melanoma 99.1% | UACC-62 melanoma 97.5% | LOX IMVI melanoma 96.1% | SK-MEL-28 melanoma 109%

CCCS(=O)(=O)Nc1ccc(F)c(C(=O)c2c[nH]c3ncc(-c4ccc(OCCCC5CCCCN5)nc4)cc23)c1F (centres undefined)
inactive: HCT-15 colon 102% | SNB-75 CNS 19.4% | SNB-19 CNS 77.5% | PC-3 prostate 53% | SK-MEL-5 melanoma 44.7% | LOX IMVI melanoma 32.8%
active: HT29 colon 2.79% | UACC-62 melanoma -22% | SK-MEL-28 melanoma -1.65%

CCCCCCCc1n(Cc2ccc3ccccc3c2)c2ccccc2[n+]1Cc1ccc2ccccc2c1
active: HCT-15 colon -80% | HT29 colon -84.3% | SNB-75 CNS -86.8% | SNB-19 CNS -77.9% | PC-3 prostate -88.7% | SK-MEL-5 melanoma -92.8% | UACC-62 melanoma -89.6% | LOX IMVI melanoma -75.1% | SK-MEL-28 melanoma -85.4%

COc1cc(/C=C/CO)cc(OC)c1O[C@@H]1O[C@H](CO)[C@@H](O)[C@H](O)[C@H]1O
inactive: HCT-15 colon 101% | HT29 colon 100% | SNB-75 CNS 94.9% | SNB-19 CNS 97.2% | PC-3 prostate 95.1% | SK-MEL-5 melanoma 98.9% | UACC-62 melanoma 100% | LOX IMVI melanoma 96.1% | SK-MEL-28 melanoma 105%

c1ccc(-c2cn3ccnc3c(-c3ccc4c(c3)ncn4C3CCCCC3)n2)cc1
inactive: HCT-15 colon 80.9% | HT29 colon 90.8% | SNB-75 CNS 94.4% | SNB-19 CNS 98.3% | PC-3 prostate 86.5% | SK-MEL-5 melanoma 94.3% | UACC-62 melanoma 98% | LOX IMVI melanoma 95.1% | SK-MEL-28 melanoma 111%

O=C1NN(c2ccccc2)C(c2ccc3c(c2)OCO3)N2CCC[C@@H]12 (some centres undefined)
inactive: HCT-15 colon 102% | HT29 colon 85.8% | SNB-75 CNS 93.6% | SNB-19 CNS 103% | PC-3 prostate 90.7% | SK-MEL-5 melanoma 106% | UACC-62 melanoma 92% | LOX IMVI melanoma 91.9% | SK-MEL-28 melanoma 111%

O=C(Nc1cc(Nc2ncccc2-c2ncnc3nc[nH]c23)ccc1F)c1cc(C(F)(F)F)cc(C(F)(F)F)c1
active: HCT-15 colon -67% | HT29 colon -23.8% | SNB-75 CNS -39.5% | PC-3 prostate -45.1% | SK-MEL-5 melanoma -17.5% | UACC-62 melanoma -23.6% | LOX IMVI melanoma -69.4% | SK-MEL-28 melanoma -66.1%
inactive: SNB-19 CNS 13.7%

Nc1ccccc1NS(=O)(=O)c1ccc(Cl)cc1
inactive: HCT-15 colon 102% | HT29 colon 91.7% | SNB-75 CNS 81.8% | SNB-19 CNS 96.6% | PC-3 prostate 91.5% | SK-MEL-5 melanoma 94.4% | UACC-62 melanoma 91.4% | LOX IMVI melanoma 92.1% | SK-MEL-28 melanoma 96.8%

Nc1c(C(=O)Nc2ccccn2)sc2nc3c(cc12)CCCCC3
inactive: HCT-15 colon 24% | SNB-75 CNS 12.3% | SNB-19 CNS 33.4% | PC-3 prostate 31.4% | SK-MEL-5 melanoma 22.2% | UACC-62 melanoma 40.8% | LOX IMVI melanoma 48.6% | SK-MEL-28 melanoma 73.7%
active: HT29 colon 7.16%

O=C1NC(SCc2ccc(F)cc2)=N/C1=C/c1cccc(OCc2ccc(Cl)cc2)c1
inactive: HCT-15 colon 72.1% | HT29 colon 68.1% | SNB-75 CNS 50.7% | SNB-19 CNS 33.4% | PC-3 prostate 77.5% | SK-MEL-5 melanoma 83% | UACC-62 melanoma 72% | LOX IMVI melanoma 24.7% | SK-MEL-28 melanoma 91.2%

COCCc1n(Cc2ccc3ccccc3c2)c2ccccc2[n+]1Cc1ccc2ccccc2c1
active: HCT-15 colon 7.25% | HT29 colon -61.3% | SNB-75 CNS -39.7% | SNB-19 CNS -73.8% | PC-3 prostate -14.5% | SK-MEL-5 melanoma -97.5% | UACC-62 melanoma -89.3% | LOX IMVI melanoma -92.5% | SK-MEL-28 melanoma -46.4%

Nc1cc(N)c(S(=O)(=O)O)cc1N=Nc1cc([N+](=O)[O-])ccc1O
inactive: HCT-15 colon 104% | HT29 colon 102% | SNB-75 CNS 88.7% | SNB-19 CNS 98.8% | PC-3 prostate 87.1% | SK-MEL-5 melanoma 105% | UACC-62 melanoma 92.1% | LOX IMVI melanoma 93.4% | SK-MEL-28 melanoma 102%
